# Results reported in PubChem BioAssay (Tox21).
# Activity calls are given as the source filed them. Entries that show only a call come without a potency. Unless noted, the call rests on the fitted dose curve; in most records, active means well fitted curve in the direction sought with a large enough effect in the repeat runs; inconclusive means weak or mixed curves; inactive means no such curve, though single readings can be large; an effect the other way counts as inactive or inconclusive.
# How the values were obtained:
# [1] = qHTS assay to test for compound auto fluorescence at 535 nm (green) in HEK293 cells (AID 720680)
# [2] = qHTS assay to test for compound auto fluorescence at 460 nm (blue) in HEK293 cell free culture (AID 720681)
# Procedure, shortened: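 Test compounds were pinned into cell-free culture medium (DMEM with 10% FBS) and fluorescence was read directly at Ex/Em 405/460 nm. Signals were expressed as fluorescence equivalents of triamterene, with DMSO vehicle as control.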
# [3] = qHTS assay to test for compound auto fluorescence at 535 nm (green) in HEK293 cell free culture (AID 720682)
# Procedure, shortened: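 Cell-free medium (DMEM, 10% FBS) receives compound or DMSO by pintool. Plate read directly at Ex 485/Em 535 nm. Signal converted to fluorescein equivalency.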
# [4] = qHTS assay to test for compound auto fluorescence at 590 nm (red) in HEK293 cell free culture (AID 720683)
# Procedure, shortened: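 Tox21 10K library compounds were pinned into cell-free DMEM with 10% FBS and fluorescence was read at excitation 540 nm. Activity is expressed as Rose Bengal sodium equivalency.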
# [5] = qHTS assay to test for compound auto fluorescence at 590 nm (red) in HepG2 cell free culture (AID 720684)
# Procedure, shortened: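 Measured in medium alone (MEM containing 10% FBS) following pintool addition of compound; emission at 590 nm with 540 nm excitation, referenced to Rose Bengal sodium.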
# [6] = qHTS assay to test for compound auto fluorescence at 460 nm (blue) in HepG2 cell free culture (AID 720685)
# Procedure, shortened: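 Compound (23 nL) or DMSO pinned into cell-free MEM with 10% FBS; blue fluorescence read at 405/460 nm excitation/emission, expressed as auto-fluorescence equivalency to triamterene.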
# [7] = qHTS assay to test for compound auto fluorescence at 535 nm (green) in HepG2 cell free culture (AID 720686)
# [8] = qHTS assay to test for compound auto fluorescence at 460 nm (blue) in HepG2 cells (AID 720687)
# Procedure, shortened: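 Cells (2,000/well in MEM with 10% FBS) attached overnight at 37 C, then were exposed to compound or DMSO for 1 hr at 37 C, 5% CO2. Fluorescence read at Ex/Em 405/460 nm, expressed as triamterene-equivalent signal.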
# [9] = target: Glucocorticoid receptor (Homo sapiens) (UniProt P04150); assay: qHTS assay to identify small molecule agonists of the glucocorticoid receptor (GR) signaling pathway (AID 720691; active means well fitted activation curve with a large enough effect in the signal ratio in the repeat runs, not every such curve was filed as active; inconclusive means weak or mixed curves, or effect the other way; inactive means no such curve, though single readings can be large or run the other way; the % refers to the signal ratio; further: potency means the concentration at half of the fitted maximal effect); conditions: GR-bla HeLa, beta-lactamase reporter ratio, 18 h; activation: at 62.4 µM (top of the series)
# Chain of Glucocorticoid receptor (Homo sapiens) (P04150 whole entry, looked up): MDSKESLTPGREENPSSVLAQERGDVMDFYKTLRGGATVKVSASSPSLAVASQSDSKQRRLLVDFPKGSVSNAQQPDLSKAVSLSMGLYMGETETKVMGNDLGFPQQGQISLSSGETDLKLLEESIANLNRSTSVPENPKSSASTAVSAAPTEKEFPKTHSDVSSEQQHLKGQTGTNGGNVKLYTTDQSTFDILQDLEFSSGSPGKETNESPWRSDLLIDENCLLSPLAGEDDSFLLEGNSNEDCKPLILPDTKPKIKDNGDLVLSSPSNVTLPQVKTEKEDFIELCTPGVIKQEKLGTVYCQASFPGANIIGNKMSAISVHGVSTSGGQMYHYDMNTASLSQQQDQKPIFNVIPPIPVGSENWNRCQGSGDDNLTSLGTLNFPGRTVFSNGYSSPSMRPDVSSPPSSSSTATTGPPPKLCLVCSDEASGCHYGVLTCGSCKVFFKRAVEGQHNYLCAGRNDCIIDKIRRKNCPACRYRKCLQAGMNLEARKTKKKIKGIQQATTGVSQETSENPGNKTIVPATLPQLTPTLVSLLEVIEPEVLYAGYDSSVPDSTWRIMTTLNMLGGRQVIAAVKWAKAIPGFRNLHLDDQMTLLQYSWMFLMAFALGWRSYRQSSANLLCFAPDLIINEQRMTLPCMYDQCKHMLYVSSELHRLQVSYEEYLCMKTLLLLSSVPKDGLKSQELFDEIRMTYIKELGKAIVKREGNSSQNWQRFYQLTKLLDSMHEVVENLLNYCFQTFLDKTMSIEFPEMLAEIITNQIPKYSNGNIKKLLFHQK
# Procedure, shortened: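 Beta-lactamase reporter activity, read as fluorescence intensity, was measured in GR-bla HeLa cells exposed to compounds for 18 h at 37 C and then loaded with LiveBLAzer B/G FRET substrate for 2 h at room temperature.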
# [10] = qHTS assay to identify small molecule antagonists of the glucocorticoid receptor (GR) signaling pathway - cell viability counter screen (AID 720693); further: nearly all actives have a fitted effect of over 55% in size; further: potency means the concentration at half of the fitted maximal effect
# [11] = qHTS assay for identifying genotoxic compounds that show differential cytotoxicity against isogenic chicken DT40 cell lines with known DNA damage response pathways - wild type cell line (AID 743012); further: nearly all actives have a fitted effect of over 60% in size; further: potency means the concentration at half of the fitted maximal effect
# Procedure, shortened: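 Quantitative HTS on parental DT40 cells: 40 h compound treatment at 37 C/5% CO2, with viability then determined by CellTiter-Glo luminescence. Values serve as the DNA repair-proficient reference for differential cytotoxicity.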
# [12] = qHTS assay for identifying genotoxic compounds that show differential cytotoxicity against isogenic chicken DT40 cell lines with known DNA damage response pathways - Rev3 mutant cell line (AID 743014); further: nearly all actives have a fitted effect of over 55% in size; further: potency means the concentration at half of the fitted maximal effect
# [13] = qHTS assay to identify small molecule antagonists of the androgen receptor (AR) signaling pathway - cell viability counter screen (AID 743033; further: nearly all actives have a fitted effect of over 45% in size; further: potency means the concentration at half of the fitted maximal effect)
# [14] = qHTS assay for identifying genotoxic compounds that show differential cytotoxicity against isogenic chicken DT40 cell lines with known DNA damage response pathways - Rad54/Ku70 mutant cell line (AID 743015); further: nearly all actives have a fitted effect of over 60% in size; further: potency means the concentration at half of the fitted maximal effect
# [15] = qHTS assay to identify small molecule antagonists of the androgen receptor (AR) signaling pathway using the MDA cell line - cell viability counter screen (AID 743041; further: nearly all actives have a fitted effect of over 45% in size; further: potency means the concentration at half of the fitted maximal effect)
# Procedure, shortened: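 Viability counter screen run alongside the AR antagonist reporter: cells seeded 5 h before compound, R1881 added, 16 h incubation at 37C without CO2, fluorescent CellTiter-Fluor signal quantified.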
# [16] = target: Androgen receptor (Homo sapiens) (UniProt P10275); assay: qHTS assay to identify small molecule antagonists of the androgen receptor (AR) signaling pathway (AID 743035; active means well fitted inhibition curve with a large enough effect in the signal ratio in the repeat runs, not every such curve was filed as active; inconclusive means weak or mixed curves, or effect the other way; inactive means no such curve, though single readings can be large or run the other way; the % refers to the signal ratio; further: potency means the concentration at half of the fitted maximal effect)
# Chain of Androgen receptor (Homo sapiens) (P10275 whole entry, looked up): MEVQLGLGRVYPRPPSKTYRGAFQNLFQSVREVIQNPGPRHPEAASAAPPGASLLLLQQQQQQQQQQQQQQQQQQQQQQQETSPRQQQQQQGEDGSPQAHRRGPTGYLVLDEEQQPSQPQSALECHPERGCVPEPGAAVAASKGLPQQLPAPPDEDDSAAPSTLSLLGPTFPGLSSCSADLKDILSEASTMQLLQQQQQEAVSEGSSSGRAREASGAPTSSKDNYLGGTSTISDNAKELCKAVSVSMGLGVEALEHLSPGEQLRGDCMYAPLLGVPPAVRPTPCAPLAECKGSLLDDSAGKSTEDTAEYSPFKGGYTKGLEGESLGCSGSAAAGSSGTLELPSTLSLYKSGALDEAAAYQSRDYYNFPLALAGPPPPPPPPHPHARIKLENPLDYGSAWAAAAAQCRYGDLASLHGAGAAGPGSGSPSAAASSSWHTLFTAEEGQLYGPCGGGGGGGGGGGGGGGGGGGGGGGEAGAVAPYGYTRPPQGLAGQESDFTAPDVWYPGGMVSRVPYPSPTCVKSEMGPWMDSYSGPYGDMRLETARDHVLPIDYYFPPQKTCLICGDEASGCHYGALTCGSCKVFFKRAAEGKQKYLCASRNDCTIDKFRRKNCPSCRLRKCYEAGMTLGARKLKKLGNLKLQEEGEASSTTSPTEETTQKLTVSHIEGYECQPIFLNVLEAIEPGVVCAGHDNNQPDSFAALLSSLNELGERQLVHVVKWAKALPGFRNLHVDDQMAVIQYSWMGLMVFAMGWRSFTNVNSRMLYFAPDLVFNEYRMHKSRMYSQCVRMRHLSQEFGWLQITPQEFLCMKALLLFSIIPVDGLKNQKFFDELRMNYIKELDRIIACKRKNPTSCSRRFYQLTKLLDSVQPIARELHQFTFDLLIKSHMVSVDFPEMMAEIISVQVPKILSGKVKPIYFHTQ
# Procedure, shortened: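 Cell line: GeneBLAzer AR-UAS-bla GripTite (HEK293). Stimulus: R1881 added after compound. Exposure: 16 h, 37C, 5% CO2. Readout: LiveBLAzer B/G FRET fluorescence after 2 h at room temperature.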
# [17] = target: Androgen receptor (Homo sapiens) (UniProt P10275); assay: qHTS assay to identify small molecule agonists of the androgen receptor (AR) signaling pathway (AID 743036; active means well fitted activation curve with a large enough effect in the signal ratio in the repeat runs, with a control signal flat, not every such curve was filed as active; inconclusive means weak or mixed curves, or effect the other way; inactive means no such curve, though single readings can be large or run the other way; the % refers to the signal ratio)
# Procedure, shortened: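 AR-bla HEK293 cells, 2,000/well; 4 h preincubation 37C/5% CO2; compound (DMSO) 16 h at 37C; LiveBLAzer B/G FRET substrate 2 h RT; fluorescence intensity read-out.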
# [18] = target: Androgen receptor (Homo sapiens) (UniProt P10275); assay: qHTS assay to identify small molecule agonists of the androgen receptor (AR) signaling pathway using the MDA cell line (AID 743040; further: nearly all actives have a fitted effect of over 20% in size)
# Procedure, shortened: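 Luminescence from ONE-Glo, read after 30 min at room temperature, reflects MMTV-driven luciferase in MDA-kb2 cells (AR- and GR-responsive). Treatment lasted 16 h at 37C, 0% CO2.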
# [19] = target: Androgen receptor (Homo sapiens) (UniProt P10275); assay: qHTS assay to identify small molecule antagonists of the androgen receptor (AR) signaling pathway using the MDA cell line (AID 743042; further: nearly all actives have a fitted effect of over 55% in size; further: potency means the concentration at half of the fitted maximal effect)
# Procedure, shortened: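 MDA-kb2 cells (human breast carcinoma, stably carrying an MMTV-luciferase reporter responsive to AR and GR) were plated at 3,000 cells/well and preincubated 5 hr at 37C, then given compound plus R1881 agonist for 16 h. ONE-Glo luminescence was read.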
# [20] = target: Glucocorticoid receptor (Homo sapiens) (UniProt P04150); assay: qHTS assay to identify small molecule antagonists of the glucocorticoid receptor (GR) signaling pathway (AID 720692; active means well fitted inhibition curve with a large enough effect in the signal ratio in the repeat runs, not every such curve was filed as active; inconclusive means weak or mixed curves, or effect the other way; inactive means no such curve, though single readings can be large or run the other way; the % refers to the signal ratio; further: potency means the concentration at half of the fitted maximal effect)
# Procedure, shortened: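 Fluorescence from cleaved LiveBLAzer B/G FRET substrate reports GRE-driven beta-lactamase in HeLa cells; compounds are tested against 5 nM dexamethasone (final) over 18 h at 37 C, substrate incubation 2 h at room temperature.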
SMILES,outcome [1],Potency [2],outcome [3],outcome [4],outcome [5],Potency [6],Potency [7],Potency [8],Potency [9],Potency [10],Potency [11],Potency [12],Potency [13],Potency [14],Potency [15],Potency [16],Potency [17],Potency [18],Potency [19],Potency [20]
CC(=O)OCC(=O)[C@@]1(O)CC[C@H]2[C@@H]3C[C@H](C)C4=CC(=O)C=C[C@]4(C)[C@H]3[C@@H](O)C[C@@]21C,inactive,inactive,inactive,inactive,inactive,inactive,inactive,inactive,0.134 µM [inconclusive] (active),inactive,inactive,inactive,inactive,–,–,–,–,–,–,–
O=C1CCC(c2ccc(-n3ccnc3)cc2)=NN1,inactive,inactive,inactive,inactive,inactive,inactive,inactive,inactive,inactive,inactive,inactive,inactive,inactive,inactive,inactive,–,–,–,–,–
CCCCC[C@H](O)/C=C/[C@@H]1[C@@H](C/C=C\CCCC(=O)O)[C@@H](O)C[C@H]1O,inactive,inactive,inactive,inactive,inactive,inactive,inactive,inactive,inactive,inactive,inactive,inactive,inactive,inactive,inactive,–,–,–,–,–
Oc1ccc(Cl)c2c1CCC2,inactive,inactive,inactive,inactive,inactive,inactive,inactive,inactive,inactive,inactive,inactive,inactive,inactive,inactive,inactive,inactive,inactive,inactive,inactive,–
CCC(=O)OC(OP(=O)(CCCCc1ccccc1)CC(=O)N1C[C@H](C2CCCCC2)C[C@H]1C(=O)O)C(C)C (stereo partly specified),inactive,inactive,inactive,inactive,inactive,inactive,inactive,inactive,inactive,inactive,inactive,–,inactive,inactive,inactive,–,–,–,–,–
C=C1C(=C/C=C2\CCC[C@]3(C)[C@@H]([C@H](C)CCCC(C)C)CC[C@@H]23)C[C@@H](O)C[C@@H]1O,inactive,inactive,inactive,inactive,inactive,inactive,inactive,inactive,–,21.3 µM (active),5.96 µM (active),13.3 µM (active),inactive,6.68 µM (active),inactive,–,–,–,–,8.49 µM (active)
c1ccc(-c2ccc(C(c3ccccc3)n3ccnc3)cc2)cc1 (stereo unspecified),inactive,inactive,inactive,inactive,inactive,inactive,inactive,inactive,–,inactive,10.6 µM (active),–,inactive,11.9 µM (active),inactive,–,–,–,–,23.9 µM (active)
O=C(CCN1CCC(c2ccccc2)C1)c1ccc2c(c1)OCCO2 (stereo unspecified),inactive,inactive,inactive,inactive,inactive,inactive,inactive,inactive,inactive,inactive,2.66 µM (active),4.73 µM (active),inactive,4.22 µM (active),–,–,–,–,–,–
N#Cc1nc(Cl)c(Cl)c(Cl)c1Cl,inactive,inactive,inactive,inactive,inactive,inactive,inactive,inactive,–,19.5 µM (active),1.54 µM (active),1.72 µM (active),9.77 µM (active),1.54 µM (active),30.6 µM (active),–,–,inactive,6.86 µM (active),1.23 µM (active)
Cc1cnc(C(=O)O)c[n+]1[O-],inactive,inactive,inactive,inactive,inactive,inactive,inactive,inactive,–,inactive,inactive,inactive,inactive,inactive,inactive,–,–,–,–,–
CN1C(=O)C[C@@H](C(=O)N[C@@H](Cc2cnc[nH]2)C(=O)N2CCC[C@H]2C(N)=O)NC1=O,inactive,inactive,inactive,inactive,inactive,inactive,inactive,inactive,–,inactive,inactive,inactive,–,inactive,inactive,–,–,–,–,–
CC(=NCc1ccccc1)c1ccccc1O,inactive,inactive,inactive,inactive,inactive,inactive,inactive,inactive,–,inactive,inactive,inactive,inactive,inactive,inactive,–,–,–,–,–
c1ccc2cc3c4ccccc4c4ccccc4c3cc2c1,inactive,inactive,inactive,inactive,inactive,inactive,inactive,inactive,–,inactive,inactive,inactive,inactive,inactive,–,–,–,–,–,–
Cc1cc(C(=O)NCCc2ccc(S(=O)(=O)NC(=O)NN3CCCCCC3)cc2)no1,inactive,inactive,inactive,inactive,inactive,inactive,inactive,inactive,–,inactive,inactive,inactive,inactive,inactive,inactive,inactive,inactive,inactive,inactive,–
COc1cccc2c1[C@@H]1CN(CCCCn3c(=O)[nH]c4c(sc5ncc(-c6ccccc6)nc54)c3=O)C[C@@H]1CO2,inactive,inactive,inactive,inactive,inactive,inactive,inactive,inactive,–,inactive,13.3 µM (active),18.8 µM (active),–,11.9 µM (active),–,–,–,inactive,29.8 µM (active),–
C=N[C@@H](C(=O)N[C@@H]1C(=O)N2[C@@H]1SC(C)(C)[C@@H]2C(=O)O)c1ccccc1,inactive,inactive,inactive,inactive,inactive,inactive,inactive,inactive,–,inactive,inactive,inactive,inactive,inactive,inactive,–,–,–,–,–
CC[C@H](C)C(=O)O[C@H]1CCC=C2C=C[C@H](C)[C@H](CC[C@@H]3C[C@@H](O)CC(=O)O3)[C@H]21,inactive,inactive,inactive,inactive,inactive,inactive,inactive,inactive,–,inactive,2.98 µM (active),2.37 µM (active),–,11.9 µM (active),inactive,15.1 µM (active),inactive,inactive,inactive,–
O=C(O)COc1ccccc1/C=N/NC(=O)c1ccncc1,inactive,inactive,inactive,inactive,inactive,inactive,inactive,inactive,–,inactive,inactive,inactive,inactive,inactive,inactive,inactive,inactive,inactive,inactive,–
